Experimental data from PubChem BioAssay AID624404 (Broad Institute, 2012).
About 710 (39%) of roughly 1,800 compounds were called active. About 28% were inconclusive and are not listed.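 Rule for the calls: active = luciferase signal rise whose fitted curve crosses a set activity limit at or below the top valid tested dose; inconclusive = flat fit with 30 to 70% rise, or poor fit; inactive = signal falling, flat within 30%, or crossing above top dose.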 The list is a sample of the results. Potency and affinity values are given separately.

Assay: reporter signal increase, D54 LucT cells – cell-based, luminescence, cherry pick, counter-screen for N-linked glycosylation inhibitor project, dose response (AID 624404);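 note: 0% = median neutral control signal and 100% = twice that signal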
Conditions: D54 LucT luciferase reporter counterscreen, 24 h; series mostly up to 19.5 µM; activity increase (luciferase signal): at the top concentration

| SMILES | activity increase (luciferase signal) |
| --- | --- |
| CN(C)c1ccc(CNC(=O)C2(C)Cc3c(-c4ccc5c(c4)OCO5)ccnc3O2)cc1 (stereo not drawn) | 37% (inactive) |
| CC1=C([N+](=O)[O-])C(c2ccccc2)C2=C(N1)c1ccccc1C2=O (stereo not drawn) | 10.1% (inactive) |
| CCCCCCCCn1c2c(c(=N)c3c1CCC3)CCCC2 | -57.8% (inactive) |
| COc1cc(/C=N\NC(=O)c2sc(N)nc2C)cc(OC)c1OC | 15.9% (inactive) |
| C#CC[N+](C)(C)CCCCCCCCCCCC | 37.5% (inactive) |
| CCc1ccc(Nc2n[n+](-c3ccccc3)c(-c3ccc(N(CC)CC)cc3)s2)cc1 | -3.22% (inactive) |
| CN(Cc1ccc(Cl)s1)C(=O)CCl | 1.46% (inactive) |
| COC(=O)CNC(c1ccccc1)c1cc(Br)ccc1NC(=O)CCN1CCOCC1 (stereo not drawn) | 8.3% (inactive) |
| NS(=O)(=O)c1cc(C(=O)NCCOc2ccccc2)c(Cl)cc1Cl | 43.3% (inactive) |
| COc1ccc(C=CC(=O)c2ccc(OC)c(OC)c2O)cc1OC | 14.6% (inactive) |
| COc1ccc(/C=C/C(=O)c2ccc3c4c(cccc24)CC3)cc1 | 8.97% (inactive) |
| COc1cc(/C=C/C(=O)c2ccc(Cl)s2)cc(OC)c1O | 3.5% (inactive) |
| COc1ccc(OC(=O)N2C/C(=C/c3ccccc3)C(=O)/C(=C\c3ccccc3)C2)cc1 | -32.7% (inactive) |
| O=CC1=C(c2ccccc2)Oc2ccccc2O1 | -21% (inactive) |
| Nc1nonc1-c1nc2ccccc2n1Cc1ccccc1 | 30% (inactive) |
| Cc1noc2ncnc(Sc3ccc(Br)cc3)c12 | 15.6% (inactive) |
| COc1cc(O)c(C(=O)/C=C/c2ccccc2)c(OC)c1 | 49% (inactive) |
| COc1ccc(C=CC(=O)c2c(OC)cc(OC)c(OC)c2O)cc1 | -20.6% (inactive) |
| CCOC(=O)C(=Cc1ccc(-c2ccsc2C(=O)OC)o1)C(=O)OCC | 24.1% (inactive) |
| Oc1cc(NCc2ccc(Cl)cc2)cc2cccnc12 | -33.2% (inactive) |
| COc1cc(CNc2ccc(O)cc2)cc(Br)c1OCc1ccccc1 | 23.2% (inactive) |
| CC(=O)n1cc(/C=N/NC(=O)c2sc(C)nc2C)c2ccccc21 | 65.5% (inactive) |
| CCOc1ccc(-n2c(C)cc(C(=O)CCl)c2C)cc1 | -6.33% (inactive) |

| SMILES | activity increase (luciferase signal) |
| --- | --- |
| COc1ccc(Nc2c3ccccc3nc3ccccc23)cc1 | -37.8% (inactive) |
| COCCOC(=O)c1[nH]c2c(c1C)C(=O)CC(c1ccco1)C2 (stereo not drawn) | 34.5% (inactive) |
| CN(C)CCCNc1cc(-c2ccccc2)nc2cc(-c3cccc(F)c3)nn12 | 28.9% (inactive) |
| CCCCCC[n+]1ccccc1/C=C/c1ccc(N(C)C)cc1 | -64.3% (inactive) |
| CCN(CC)S(=O)(=O)c1ccc(-c2nnc(SCC(=O)N3CCc4ccccc43)o2)cc1 | 39% (inactive) |
| O=C(c1ccc(Cl)cc1)C(CN1CCCCC1)c1ccccc1 (stereo not drawn) | -90.7% (inactive) |
| Cc1ccc(Oc2ccc(S(=O)(=O)N3CCOCC3)cc2C(N)=O)c(-n2nc3ccccc3n2)c1 | -17.3% (inactive) |
| Nc1ccc2nc(-c3ccccc3)c(-c3ccccc3)nc2c1 | 4.94% (inactive) |
| O=S(=O)(Nc1cccc2cccnc12)c1ccc(S(=O)(=O)N2CCCC2)cc1 | -5.43% (inactive) |
| COc1ccc2nc3c(cc2c1)c(NC(=O)CC(C)C)nn3CC(C)C | -23.4% (inactive) |
| O=C(Nc1c2ccccc2nc2ccccc12)C(Cl)(Cl)Cl | 41.3% (inactive) |
| CN1CC(=O)N2C(c3ccc(Cl)cc3)c3[nH]c4ccccc4c3C[C@H]2C1=O (stereo partly drawn) | 11.1% (inactive) |
| COc1ccc(Cn2c(=O)c3[nH]cnc3n(-c3ccccc3C)c2=O)cc1 | 14.1% (inactive) |
| Cc1cc(-n2c(SCC(=O)NCCC3=CCCCC3)nc3n[nH]c(C)c3c2=N)ccc1Cl | 12.7% (inactive) |
| CCN(CC)CCCNC(=O)CSc1c2c(nc3cc(Cl)ccc13)CCCC2 | -21.6% (inactive) |
| CCOC(=O)c1[nH]c2ccc(F)cc2c1NC(=O)C(C)N1CCc2cc(OC)c(OC)cc2C1 (stereo not drawn) | 17.3% (inactive) |
| CCN(CC)c1ccc(NC(=O)CC2Oc3ccccc3NC2=O)c(C)c1 (stereo not drawn) | 13.1% (inactive) |
| COc1ccc(C2C3=C(COC3=O)Oc3cc4c(cc32)OCO4)cc1OC (stereo not drawn) | 39.7% (inactive) |
| COc1cc(NC(=O)NCc2ccco2)ccc1-c1ccc(NC(=O)NCc2ccco2)cc1OC | -17.9% (inactive) |
| Cc1ccc(C)c(NC(=O)Cn2nnc(C(=O)NCc3ccco3)c2N)c1 | 50% (inactive) |
| C=CCOc1ccccc1C(=O)/C=C1/C(=O)Nc2ccccc21 | 39.7% (inactive) |
| c1cnc2nc3c4ccccc4c4ccccc4c3nc2c1 | 14% (inactive) |
| CCn1c(SCC(=O)Nc2ccc(C(C)=O)cc2)nc2c([nH]c3ccccc32)c1=O | -9.93% (inactive) |

| SMILES | activity increase (luciferase signal) |
| --- | --- |
| Cc1cc(C)c(NC(=O)CSc2nc(COc3ccccc3)nc3ccccc23)c(C)c1 | 27.5% (inactive) |
| Cc1ccc(C(C)C)c(OCc2nnc(SCC(=O)Nc3ncc(C)s3)n2C)c1 | -52.9% (inactive) |
| COc1ccc(-c2nnc(SCC(=O)Nc3ncc(C)s3)n2-c2ccccc2)cc1OC | -24.2% (inactive) |
| COc1ccc2c(c1)c1ccc3c(c1n2C)C(=O)C=CC3=O | 7.43% (inactive) |
| CC1(C(=O)NCc2ccc(F)c(F)c2)Cc2c(-c3ccc4c(c3)OCO4)ccnc2O1 (stereo not drawn) | 17.7% (inactive) |
| O=C(N/N=C/c1cccc(Br)c1)c1ccc(N2CCCC2=O)cc1 | 60.1% (inactive) |
| CC(=O)/C=C/c1ccccc1Oc1c(F)c(F)nc(F)c1F | -19.5% (inactive) |
| CC(=O)N1c2ccccc2C(=O)C1N(C)c1ccc(C)cc1 (stereo not drawn) | 11.4% (inactive) |
| COc1ccc(CCn2c(=N)c(C(=O)NCC3CCCO3)cc3c(=O)n4cccc(C)c4nc32)cc1 (stereo not drawn) | -27.9% (inactive) |
| COc1ccc(CCn2c(=N)c(C(=O)NCCN3CCOCC3)cc3c(=O)n4cccc(C)c4nc32)cc1OC | 8.4% (inactive) |
| COc1ccc(NC(=O)COC(=O)/C=C/C(=O)OCC(=O)Nc2ccc(OC)c(Cl)c2)cc1Cl | 0.926% (inactive) |
| CCOc1ccc(Nc2nnc(SCc3nc4ccccc4c(=O)[nH]3)s2)cc1 | 4.11% (inactive) |
| CCOc1ccc(Nc2c3ccccc3nc3ccccc23)cc1 | -45.8% (inactive) |
| Cn1cnc([N+](=O)[O-])c1S(=O)(=O)Oc1ccccc1 | 16.6% (inactive) |
| CCN1/C(=C/c2sc(-c3ccccc3C)c[n+]2C)Sc2ccccc21 | -54.8% (inactive) |
| O=C(CC1Sc2ccccc2NC1=O)NNc1cccc(Cl)c1Cl (stereo not drawn) | 43.9% (inactive) |
| O=C(Cc1ccc(Cl)cc1)Nc1ccccc1N1CCN(C(=O)c2ccccc2)CC1 | 309% (inactive) |
| CCOC(=O)c1c(NC(=O)CCl)sc(C(=O)N(CC)CC)c1C | -4.47% (inactive) |
| CCOC(=O)c1c(NC(C)=O)sc2c1CCC(C=O)=C2Sc1ccccc1 | -5.28% (inactive) |
| CNC(=O)COC(=O)c1ccccc1C(=O)c1ccc(Cl)c([N+](=O)[O-])c1 | -9.98% (inactive) |
| COc1ccc([N+](=O)[O-])cc1NC(=O)CCN1CCN(CCO)CC1 | 29.9% (inactive) |
| CCOC(=O)c1ccc(-n2cccc2/C=C2\NC(=O)NC2=O)cc1 | -16.1% (inactive) |
